Compound activity: PubChem BioAssay, National Center for Advancing Translational Sciences (NCATS)
HPGD block – qHTS Assay for Inhibitors of HPGD (15-Hydroxyprostaglandin Dehydrogenase) | 15-hydroxyprostaglandin dehydrogenase [NAD(+)] (Homo sapiens), P15428 | purified HPGD, NADH fluorescence kinetic, PGE2 substrate | Potency, µM, hits mostly inhibitors | 150,000 compounds, 4.3% hits | AID 894, 2007; active means well fitted inhibition curve with a large enough effect, not every such curve was filed as active; inconclusive means small, poorly fitted or top-dose-only effect, or another doubt; inactive means no such curve, though single readings can be large or run the other way
Target sequence (P15428 whole entry, looked up): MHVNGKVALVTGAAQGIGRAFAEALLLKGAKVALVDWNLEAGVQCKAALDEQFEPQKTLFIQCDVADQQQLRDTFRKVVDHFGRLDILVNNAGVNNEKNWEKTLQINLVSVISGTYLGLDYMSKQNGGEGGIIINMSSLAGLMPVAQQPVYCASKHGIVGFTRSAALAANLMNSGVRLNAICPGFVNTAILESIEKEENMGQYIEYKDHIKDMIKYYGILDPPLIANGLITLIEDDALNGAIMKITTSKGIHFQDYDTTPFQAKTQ
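20 nM HPGD preincubated 15 min at room temperature with compound in 50 mM Tris-HCl pH 8, 0.01% Tween 20. Started with 1 mM NAD+ and 30 uM prostaglandin E2; NADH fluorescence (360/450 nm) read 5 times over 30-s intervals, last minus first.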
HTT cytoprotect – qHTS Multiplex Assay to Identify Dual Action Probes in a Cell Model of Huntington: Cytoprotection (ATP). PC12 HTT-Q103 induced, cytoprotection, ATP luminescence, 40 h. Potency, µM (doses to about 56.4 µM), most hits filed as activators. 230,000 compounds, 0.14% hits; further: nearly all actives have a fitted effect of over 45% in size
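Compounds were screened for protection of PC12 cells against cell death after tebufenozide induction (100 nM final) of mutant Huntingtin exon 1 (Q103) fused to GFP.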
HttQ103 aggreg – qHTS Multiplex Assay to Identify Dual Action Probes in a Cell Model of Huntington: Aggregate Formation (GFP); PC12 HttQ103-GFP aggregates, Acumen cytometry, 40 h; Potency, µM (titrated, usually from 46.1 µM), actives largely listed as inhibitors; 220,000 compounds, 1.1% hits; further: nearly all actives have a fitted effect of over 60% in size
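Ecdysone-promoter PC12 model expressing HTT exon 1 Q103 fused to GFP, induced by tebufenozide at 100 nM final. Compounds titrated; aggregates sized 1–25 µm scored on a 488 nm laser cytometer.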
CBFb-RUNX1 inh – qHTS Assay for Compounds Blocking the Interaction Between CBF-beta and RUNX1 for the Treatment of Acute Myeloid Leukemia. Runt-related transcription factor 1 (Homo sapiens) + Core-binding factor subunit beta …. AlphaScreen CBFb-His/RUNX1-biotin binding, biochemical. Potency, µM (highest dose often 59.8 µM), actives largely listed as inhibitors. 230,000 tested, under 10 active. AID 1477, 2009
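Bead-based AlphaScreen assay; binding partners His-tagged CBF-beta and biotinylated RUNX1 at 30 nM each. Compound exposure 15 min after a 20-min protein preincubation; bead step 90 min; all steps at room temperature.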
PNC inhibitor – High Content Assay for Compounds that inhibit the Assembly of the Perinucleolar Compartment; PC3M PTB-GFP, PNC prevalence imaging, 16 h; hits give low values; 140,000 compounds, 3.1% hits; activity change (PNC), negative = inhibition, % at 10 µM;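 active means readout at or below -70, meaning at least 70% loss of cells showing the perinucleolar compartment, a nuclear body marking cancer cells; inconclusive means readout between -30 and a set limit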
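Read-out is percentage of cells bearing a perinucleolar compartment, from automated 20x imaging of fixed, Hoechst-stained PC3M PTB-GFP cells. Cells were seeded 4 h, then exposed 16 h to compound (23 nl of library stock) in duplicate plates.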
ALDH1A1 block – qHTS Assay for Inhibitors of Aldehyde Dehydrogenase 1 (ALDH1A1); Purified ALDH1A1, NADH fluorescence, propionaldehyde substrate; 220,000 compounds, 7.3% hits; Potency, µM (titrated, usually from 75.3 µM), actives largely listed as inhibitors; active means well fitted inhibition curve with a large enough effect, not every such curve was filed as active; inconclusive means small, poorly fitted or top-dose-only effect, or another doubt; inactive means no such curve, though single readings can be large or run the other way
Target sequence (P00352 whole entry, looked up): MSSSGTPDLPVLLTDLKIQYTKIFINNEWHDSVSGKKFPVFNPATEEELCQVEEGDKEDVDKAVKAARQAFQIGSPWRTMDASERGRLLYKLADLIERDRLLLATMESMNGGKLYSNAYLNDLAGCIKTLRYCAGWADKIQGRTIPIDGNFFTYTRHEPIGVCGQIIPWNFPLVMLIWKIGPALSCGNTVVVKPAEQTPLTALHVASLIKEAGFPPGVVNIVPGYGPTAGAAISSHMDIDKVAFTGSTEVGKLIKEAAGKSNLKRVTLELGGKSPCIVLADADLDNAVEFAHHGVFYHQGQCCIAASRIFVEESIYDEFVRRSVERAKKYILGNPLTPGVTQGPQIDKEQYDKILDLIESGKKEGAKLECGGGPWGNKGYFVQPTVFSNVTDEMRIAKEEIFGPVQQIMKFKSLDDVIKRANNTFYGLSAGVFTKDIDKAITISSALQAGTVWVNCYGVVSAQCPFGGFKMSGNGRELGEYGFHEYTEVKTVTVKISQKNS
Each line names hits and unclear results; the compound was inactive in the other large screens. Most compounds without a hit are left out; they make up all but 11% or so of the library. Unless noted, the call rests on the fitted dose curve; in most records, active means well fitted curve in the direction sought with a large enough effect; inconclusive means small, poorly fitted or top-dose-only effect, or another doubt; inactive means no such curve, though single readings can be large; an effect the other way counts as inactive or inconclusive.

O=C(Nc1ccc(NC(=O)c2ccc(S(=O)(=O)c3ccccc3)cc2)cc1)c1ccccc1	HPGD block inconclusive, PNC inhibitor inconclusive
O=[N+]([O-])c1ccc(N2CCCCC2)cc1N1CCOCC1	none
Cc1nc(CSc2n[nH]c(=O)n2-c2ccccc2)cs1	none (no result: HPGD block, PNC inhibitor)
O=C(Nc1ccc2c(c1)OCCO2)c1cncc(Br)c1	none
CC[C@H](C)[C@H](NC(=O)[C@H](CC(=O)O)NC(=O)[C@H](CC(C)C)NC(=O)[C@H](Cc1cnc[nH]1)NC(=O)[C@H](C)NC(=O)[C@H](Cc1ccccc1)NC(=O)[C@H](Cc1ccc(O)cc1)NC(=O)[C@@H](NC(=O)[C@H](C)NC(=O)[C@H](CCC(=O)O)NC(=O)[C@H](CCCCN)NC(=O)[C@H](CC(=O)O)NC(=O)[C@H](CCSC)NC(=O)[C@H](CC(C)C)NC(C)=O)C(C)C)C(=O)N[C@H](C(=O)N[C@@H](Cc1c[nH]c2ccccc12)C(=O)O)[C@@H](C)CC	none (no result: HPGD block, HTT cytoprotect, HttQ103 aggreg, PNC inhibitor, ALDH1A1 block)
N/C(=N\OC(=O)c1cccc2ccccc12)c1cccc([N+](=O)[O-])c1	HPGD block inconclusive
CN(C)c1ccc(/C=c2/sc3n(c2=O)NC2(c4ccccc4)N(C)C(=O)N(C)C2(c2ccccc2)N=3)cc1 (centres undefined)	PNC inhibitor -84 (no result: HTT cytoprotect)
COc1ccc(C2SCCN2C(=S)Nc2ccc(F)cc2)cc1 (centres undefined)	ALDH1A1 block inconclusive
CC1CCN(c2c(NCc3ccc(C(=O)NCc4ccco4)cc3)c(=O)c2=O)CC1	HPGD block 11.2µM (no result: HTT cytoprotect)
COc1ccc(CNc2nc3ccccc3n2C)c(OC)c1	none (no result: HPGD block, PNC inhibitor)
Oc1c(C(Nc2nc3ccccc3s2)c2ccco2)ccc2cccnc12 (centres undefined)	HttQ103 aggreg inconclusive, CBFb-RUNX1 inh inconclusive
COc1ccc(/C=C2\SC(=O)N=C2N)cc1	PNC inhibitor -104.5
Cn1c(=O)c2c(nc(SCCN3CCOCC3)n2Cc2ccccc2Cl)n(C)c1=O	none
Cc1ccc(S(=O)(=O)N2CCN(CC(=O)NC3CCCc4ccccc43)CC2)cc1C (centres undefined)	ALDH1A1 block 0.447µM
CC(C)CCSc1nc2c(c(=O)[nH]c(=O)n2C)n1CCCc1ccccc1	HPGD block inconclusive
Cc1cccc(/C(N)=N/OC(=O)N2c3ccccc3Sc3ccccc32)c1	HPGD block 17.8µM
CC(C)Oc1cccc(C(=O)NC(=S)Nc2cccc(NC(=O)c3ccccc3Cl)c2)c1	ALDH1A1 block 11µM
CCc1c(C)sc(NC(=O)CC#N)c1C#N	HPGD block inconclusive, ALDH1A1 block 3.5µM
CC1CCC2C(=O)N3C(CCC(C)C3c3ccc(-c4ccco4)cc3)C(=O)N2C1c1ccc(-c2ccco2)cc1 (centres undefined)	CBFb-RUNX1 inh inconclusive, ALDH1A1 block 3.2µM (no result: HPGD block, HttQ103 aggreg, PNC inhibitor)
N#Cc1c(Sc2ncc(C(F)(F)F)cc2Cl)nsc1C/C=N\OCc1ccccc1Br	ALDH1A1 block 10µM
C/C=C/c1ccc(OCCCCOc2ccccc2C(C)=O)c(OC)c1	HPGD block 14µM, CBFb-RUNX1 inh inconclusive, ALDH1A1 block inconclusive (no result: HTT cytoprotect)
O=S(=O)(c1ccc(Br)cc1)c1nc(-c2ccco2)oc1NCC1CCCO1 (centres undefined)	ALDH1A1 block 14.1µM (no result: HPGD block, PNC inhibitor)
Cc1cc(/C=c2\sc3nc4ccccc4n3c2=O)c(C)n1-c1ccc(C(=O)O)cc1	ALDH1A1 block inconclusive (no result: HPGD block, PNC inhibitor)
O=C(Oc1c(Br)cc(C(=S)N2CCOCC2)cc1Br)c1ccc(Cl)cc1	HPGD block 16µM, ALDH1A1 block 6.3µM
CCOc1ccccc1N(CC(=O)OC)S(C)(=O)=O	PNC inhibitor -106.0
N#Cc1c(NC(=O)c2cnccn2)sc2c1CCCC2	HPGD block 28µM, ALDH1A1 block 14µM (no result: HTT cytoprotect)
C/C(=N/OCC(=O)Nc1ccc(C)cc1C)c1cccs1	HPGD block 7.9µM
COC(=O)c1ccc(CSc2nc3ccccc3c(=O)n2-c2ccc(OC)c(OC)c2)o1	none
Cn1c(=O)[nH]c(=O)c2c1nc(SCCN1CCOCC1)n2Cc1ccccc1	PNC inhibitor inconclusive
COc1ccc(OC)c(S(=O)(=O)N2CCC(C(=O)NCCC3=CCCCC3)CC2)c1	PNC inhibitor -100, ALDH1A1 block 22µM
O=C(CCc1nc(-c2ccccc2Cl)no1)NCC1CCCO1 (centres undefined)	none (no result: HPGD block, PNC inhibitor)
Cc1cc(C)cc(NC(=S)NCC2CCCO2)c1 (centres undefined)	HPGD block 14µM, PNC inhibitor inconclusive
O=C1C2C3C=CC(C3)C2C(=O)N1/N=C/c1ccc(-c2ccccc2[N+](=O)[O-])o1 (centres undefined)	PNC inhibitor inconclusive, ALDH1A1 block 2.2µM
NC(N)=NS(=O)(=O)c1ccc(NC(=S)NC(=O)c2ccc3c(c2)OCO3)cc1	ALDH1A1 block 25µM (no result: HPGD block, PNC inhibitor)
CCCCn1c(SCC(=O)Nc2ccccc2C(F)(F)F)nc2ccsc2c1=O	PNC inhibitor inconclusive, ALDH1A1 block 28µM
Cc1ccc(OCC(=O)NC(=S)Nc2cccc(NC(=O)c3ccccc3Cl)c2)cc1	HttQ103 aggreg inconclusive, ALDH1A1 block 13µM
N[C@@H](Cn1ccc(=O)n(Cc2ccccc2C(=O)O)c1=O)C(=O)O	none (no result: HttQ103 aggreg, PNC inhibitor)
Oc1ccc2ccccc2c1CNc1cnc2ccccc2c1	HPGD block inconclusive, HttQ103 aggreg inconclusive, ALDH1A1 block inconclusive
COc1ncc2nc(C)c(=O)n(Cc3ccc(F)cc3)c2n1	none (no result: HPGD block, HttQ103 aggreg, CBFb-RUNX1 inh, PNC inhibitor)
Nc1ccc(O)c2c(=O)cc(-c3ccccc3Cl)oc12	PNC inhibitor inconclusive
Cc1nn(Cc2ccccc2)c(C)c1N	PNC inhibitor -90 (no result: HTT cytoprotect)
COC(=O)c1ccccc1S(=O)(=O)N1CCc2nc(COc3ccccc3)c3c(c2C1)CO[C@@H](C)C3	none (no result: HttQ103 aggreg, PNC inhibitor)
COc1ccc(NC(=O)CCCn2c(=O)c3sccc3n(Cc3ccccc3C)c2=O)cc1	ALDH1A1 block 4µM
O=S(=O)(O)c1ccc(NN(c2c(O)ccc3ccccc23)S(=O)(=O)O)cc1	none (no result: HttQ103 aggreg, CBFb-RUNX1 inh, PNC inhibitor)
Cc1nn(-c2ccccc2)c(Cl)c1CN(C(=O)CCl)c1ccc(Cl)cc1	HttQ103 aggreg 25µM, ALDH1A1 block 7.1µM
O=C(CCl)Nc1cn(-c2ccccc2)nc1-c1ccc(F)cc1	HttQ103 aggreg inconclusive, ALDH1A1 block inconclusive (no result: HPGD block, PNC inhibitor)
COc1cc2[nH]c(=S)n(Cc3ccco3)c(=O)c2cc1OC	ALDH1A1 block 0.79µM
CC1CCC2(CC1)NC(=O)N(CC(=O)c1cn(CCC#N)c3ccccc13)C2=O (centres undefined)	ALDH1A1 block 7.1µM (no result: HPGD block, PNC inhibitor)
Cc1ccc(NC(=O)c2ccccc2O)cc1	HttQ103 aggreg inconclusive, PNC inhibitor -100
CCCCc1c2ccccc2nc2[nH]c3ccccc3c12	none (no result: HttQ103 aggreg, PNC inhibitor)
Cc1onc(-c2ccccc2)c1CNS(=O)(=O)c1ccccc1[N+](=O)[O-]	ALDH1A1 block 13µM (no result: HPGD block, PNC inhibitor)
O=C(OCc1nc2ccccc2s1)c1cccc(S(=O)(=O)N2CCOCC2)c1	PNC inhibitor -100
CCc1nc2sc3ccccc3c(=O)c2c(=O)n1Cc1ccco1	ALDH1A1 block inconclusive
